According to PubChem BioAssay (EPA / NIEHS):
Activity calls are given as the source filed them. Rule for the calls: active = hit-call score of the fitted dose curve at least 0.9, where 1 is the maximum; inactive = score below 0.9.

Key:
[1] = ATG_CRE_CIS: Attagene CIS-FACTORIAL HepG2 Assay for human cAMP Responsive Element (CRE) binding protein 3 (AID 2282926); settings: HepG2 CRE cis-reporter, Attagene multiplexed mRNA; actives raise or lower the signal
Method in brief: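 Assay format: transient reporter transfection of HepG2, 24 h treatment, total RNA isolation with DNase I step. Reporter abundance read by fluorescence after PCR and capillary separation; DMSO-normalised gain or loss fitting.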

[2] = biological target: CCAAT/enhancer-binding protein beta (Homo sapiens) (UniProt P17676); assay: ATG_C_EBP_CIS: Attagene CIS-FACTORIAL HepG2 Assay for human CCAAT/Enhancer Binding Protein (C/EBP) beta (AID 2282927); settings: HepG2 Attagene cis-factorial transcription factor reporter; actives raise or lower the signal
Method in brief: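 HepG2 transiently transfected with multiplexed reporter units under cis-regulatory promoters reporting endogenous C/EBPb activity. After 24 h exposure, reporter mRNA assayed by RT-PCR, fluorescent labelling, HpaI digestion and capillary electrophoresis; bidirectional fitting versus DMSO.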

[3] = ATG_CMV_CIS: Attagene CIS-FACTORIAL HepG2 Assay for human CMV (Internal Marker) (AID 2282928); settings: HepG2 CMV promoter reporter, transcription factor profiling; actives raise or lower the signal;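 note: endpoint acts as a background internal control marker rather than a target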
Method in brief: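 Bidirectional fits against DMSO are applied to reporter mRNA, read by RT-PCR with capillary electrophoresis, from HepG2 cells exposed 24 h. The endpoint serves as an internal CMV background marker within the cis-factorial reporter panel.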

[4] = ATG_DR4_LXR_CIS: Attagene CIS-FACTORIAL HepG2 Assay for human Liver X Receptor (LXR), DR4 submotif (AID 2282929); settings: HepG2 Attagene DR4 cis-reporter, mRNA transcription; actives raise or lower the signal
Method in brief: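 HepG2, transient MRTU transfection, cis-element (DR4) promoter; 24 h compound exposure; total RNA → oligo(dT) RT → PCR → 6-FAM primer extension → HpaI cut → CE. Gain/loss vs DMSO, bidirectional fit.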

[5] = biological target: Aryl hydrocarbon receptor (Homo sapiens) (UniProt P35869); assay: ATG_Ahr_CIS: Attagene CIS-FACTORIAL HepG2 Assay for human Aryl Hydrocarbon Receptor (Ahr) (AID 2282930); settings: HepG2 AhR cis-factorial reporter transcription; actives raise or lower the signal
Method in brief: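 HepG2 cells transiently transfected with cis-element-driven multiplexed reporter units; endogenous AhR activity read as reporter mRNA 24 h after dosing, via RT-PCR, 6-FAM labelling, HpaI digestion and capillary electrophoresis. Bidirectional fit relative to DMSO.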

[6] = ATG_AP_1_CIS: Attagene CIS-FACTORIAL HepG2 Assay for human Activator Protein 1 (AP-1) (AID 2282931); settings: HepG2 Attagene cis-factorial AP-1 reporter mRNA; actives raise or lower the signal
Method in brief: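 Transient MRTU transfection of HepG2 → 24 h chemical treatment → RNA isolation, RT-PCR, 6-FAM labelling, HpaI digest → capillary electrophoresis. Fit: bidirectional, DMSO negative control.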

[7] = ATG_AP_2_CIS: Attagene CIS-FACTORIAL HepG2 Assay for human Activator Protein 2 (AP-2) (AID 2282932); settings: HepG2 AP-2 cis-reporter, Attagene transcription factor profiling; actives raise or lower the signal
Method in brief: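 Liver-derived HepG2 line, cis-reporter system measuring endogenous factors; 24 h dosing; reporter mRNA detected by fluorescent RT-PCR and capillary electrophoresis.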

[8] = ATG_BRE_CIS: Attagene CIS-FACTORIAL HepG2 Assay for human Bone Morphogenetic Protein (BMP) Response Element (BRE) (AID 2282933); settings: HepG2 BMP response element reporter, Attagene transcription factor profiling; actives raise or lower the signal
Method in brief: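 Fluorescence-labelled reporter cDNA fragments, separated by capillary electrophoresis, gave the signal for this component of a 52-readout multiplex. HepG2 cells were transfected, exposed to chemicals for 24 h, and compared with DMSO using bidirectional fitting.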

[9] = biological target: Transcription factor E2F1 (Homo sapiens) (UniProt Q01094); assay: ATG_E2F_CIS: Attagene CIS-FACTORIAL HepG2 Assay for human E2F Transcription Factor 1 (AID 2282935); settings: HepG2 Attagene cis-reporter, E2F reporter RNA transcripts; actives raise or lower the signal
Method in brief: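 Liver-derived HepG2 cells expressing transfected promoter-driven reporter units received test chemical for 24 hours. Signal gains or losses were fitted bidirectionally against DMSO.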

[10] = ATG_E_Box_CIS: Attagene CIS-FACTORIAL HepG2 Assay for human Enhancer Box (E-box) (AID 2282936); settings: HepG2 E-box cis-reporter transcription, actives raise or lower the signal
Method in brief: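 In this cell-based setup, HepG2 cells bearing transfected promoter-driven reporter units were exposed to chemicals for 24 h; reporter transcripts were amplified, 6-FAM-labelled, cut with HpaI and sized by capillary electrophoresis.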

[11] = ATG_M_61_CIS: Attagene CIS-FACTORIAL HepG2 Assay for M61 Transcription Factor (Internal Marker) (AID 2282937); settings: HepG2 Attagene CIS-FACTORIAL M61 internal marker reporter; actives raise or lower the signal
Method in brief: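 Human liver HepG2, transient MRTU transfection (cis promoter elements), 24 h compound. Total RNA → oligo(dT) RT → PCR → FAM label → HpaI → CE. Internal background marker; bidirectional fitting, DMSO = baseline.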

[12] = ATG_EGR_CIS: Attagene CIS-FACTORIAL HepG2 Assay for human Early Growth Response 1 (EGR1) (AID 2282938); settings: HepG2 Attagene CIS-FACTORIAL EGR reporter mRNA; actives raise or lower the signal
Method in brief: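 Transient transfection of human HepG2 with multiple cis-regulated reporter units, chemical exposure 24 h, total RNA isolated. Reverse transcription, PCR, fluorescent labelling and capillary electrophoresis quantify reporter transcripts; activity fitted bidirectionally against DMSO.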

[13] = ATG_M_19_CIS: Attagene CIS-FACTORIAL HepG2 Assay for M19 Transcription Factor (Internal Marker) (AID 2282939); settings: HepG2 Attagene CIS-FACTORIAL M19 internal marker reporter; actives raise or lower the signal
Method in brief: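 HepG2, MRTU transient transfection, 24 h dosing. Total RNA → RT-PCR → 6-FAM primer extension → HpaI digest → CE fluorescence. Bidirectional curve fit, DMSO negative control.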

[14] = ATG_ERE_CIS: Attagene CIS-FACTORIAL HepG2 Assay for Estrogen Response Element (ERE) (AID 2282940); settings: HepG2 ERE cis-reporter, Attagene RNA transcript; actives raise or lower the signal
Method in brief: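 After a 24 h chemical treatment, RNA from reporter-transfected HepG2 cells is reverse-transcribed, PCR-amplified and fluorescently labelled. Fragments separated by capillary electrophoresis give reporter signal; DMSO serves as negative control.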

[15] = ATG_Ets_CIS: Attagene CIS-FACTORIAL HepG2 Assay for human Erythroblast Transformation Specific (ETS) (AID 2282941); settings: HepG2 ETS cis-reporter transcription, actives raise or lower the signal
Method in brief: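 Endogenous transcription factor activity read as reporter mRNA via RT-PCR and capillary electrophoresis, with gain or loss fitted bidirectionally against DMSO. Human HepG2 liver cells, transiently transfected CIS reporter constructs, 24 h exposure.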

[16] = biological target: Hepatocyte nuclear factor 3-beta (Homo sapiens) (UniProt Q9Y261); assay: ATG_FoxA2_CIS: Attagene CIS-FACTORIAL HepG2 Assay for human Forkhead box A2 (FOXA2) (AID 2282942); settings: HepG2 cis-reporter transcription factor activity, 24 h; actives raise or lower the signal
Method in brief: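 Transient MRTU transfection of HepG2 liver cells; 24 h treatment; total RNA → oligo(dT) RT → PCR → FAM primer extension → HpaI cut → CE. Bidirectional fit vs DMSO.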

[17] = ATG_FoxO_CIS: Attagene CIS-FACTORIAL HepG2 Assay for human Forkhead box O (FoxO) (AID 2282943); settings: HepG2 Attagene cis-reporter, FoxO element, mRNA; actives raise or lower the signal
Method in brief: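 HepG2 cells transiently transfected with cis-element-driven reporter units report endogenous FoxO activity. After 24 h chemical exposure, reporter mRNA quantified by RT-PCR, fluorescent labeling, HpaI digestion and capillary electrophoresis; bidirectional fit versus DMSO.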

[18] = ATG_GATA_CIS: Attagene CIS-FACTORIAL HepG2 Assay for human GATA Binding Protein (AID 2282944); settings: HepG2 GATA cis-element reporter, Attagene multiplex mRNA; actives raise or lower the signal
Method in brief: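 Cells: HepG2, transiently transfected with cis-regulated reporter transcription units. Exposure: 24 h. Detection: RT-PCR plus capillary electrophoresis of FAM-labeled fragments. Analysis: bidirectional, DMSO as baseline.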

[19] = ATG_GLI_CIS: Attagene CIS-FACTORIAL HepG2 Assay for human Zinc Finger Protein GLI1 (AID 2282945); settings: HepG2, Attagene cis-factorial reporter mRNA, GLI element; actives raise or lower the signal
Method in brief: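 Transiently transfected HepG2 cells report endogenous transcription factor activity via cis-element-driven reporter units. After 24 h compound exposure, reporter mRNA was measured by RT-PCR with capillary electrophoresis; bidirectional fitting against DMSO baseline.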

Measured: AC50

Chain of Hepatocyte nuclear factor 3-beta (Homo sapiens) (Q9Y261 whole entry, looked up): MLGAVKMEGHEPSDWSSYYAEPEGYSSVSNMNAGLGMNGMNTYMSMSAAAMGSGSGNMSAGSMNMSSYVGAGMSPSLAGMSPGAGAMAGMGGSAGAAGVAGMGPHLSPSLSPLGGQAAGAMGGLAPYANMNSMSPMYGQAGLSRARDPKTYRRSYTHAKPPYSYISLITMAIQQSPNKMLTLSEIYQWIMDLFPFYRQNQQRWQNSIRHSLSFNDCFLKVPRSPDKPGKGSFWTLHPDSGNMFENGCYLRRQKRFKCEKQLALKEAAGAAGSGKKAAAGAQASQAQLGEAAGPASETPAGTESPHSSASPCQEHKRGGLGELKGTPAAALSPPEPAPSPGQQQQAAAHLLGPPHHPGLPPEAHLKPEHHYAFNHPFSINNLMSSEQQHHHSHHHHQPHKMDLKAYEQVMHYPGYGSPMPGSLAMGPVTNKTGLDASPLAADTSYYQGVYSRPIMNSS
Chain of Aryl hydrocarbon receptor (Homo sapiens) (P35869 whole entry, looked up): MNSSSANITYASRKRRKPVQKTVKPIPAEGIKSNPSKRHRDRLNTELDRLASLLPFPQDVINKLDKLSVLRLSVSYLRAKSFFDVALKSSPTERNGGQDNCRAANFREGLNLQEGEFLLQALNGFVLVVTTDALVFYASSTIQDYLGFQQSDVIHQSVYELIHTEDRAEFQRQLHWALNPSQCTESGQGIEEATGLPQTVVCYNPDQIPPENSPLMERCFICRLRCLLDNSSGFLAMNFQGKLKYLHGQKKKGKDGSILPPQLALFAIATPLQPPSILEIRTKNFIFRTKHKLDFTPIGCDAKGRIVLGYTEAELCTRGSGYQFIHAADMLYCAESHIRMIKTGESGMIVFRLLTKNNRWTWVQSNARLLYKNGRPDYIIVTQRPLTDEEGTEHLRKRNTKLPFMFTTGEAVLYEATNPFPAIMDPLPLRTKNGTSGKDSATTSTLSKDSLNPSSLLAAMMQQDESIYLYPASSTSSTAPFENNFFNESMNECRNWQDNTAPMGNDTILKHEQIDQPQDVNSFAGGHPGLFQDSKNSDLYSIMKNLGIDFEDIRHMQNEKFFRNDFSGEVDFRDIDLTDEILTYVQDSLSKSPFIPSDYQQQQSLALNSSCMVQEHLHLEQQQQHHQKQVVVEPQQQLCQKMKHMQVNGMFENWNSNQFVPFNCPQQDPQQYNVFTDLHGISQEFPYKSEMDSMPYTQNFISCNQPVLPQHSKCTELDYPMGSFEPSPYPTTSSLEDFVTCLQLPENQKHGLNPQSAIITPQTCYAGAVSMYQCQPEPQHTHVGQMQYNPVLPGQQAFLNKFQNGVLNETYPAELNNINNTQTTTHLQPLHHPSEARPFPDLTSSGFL
Chain of CCAAT/enhancer-binding protein beta (Homo sapiens) (P17676 whole entry, looked up): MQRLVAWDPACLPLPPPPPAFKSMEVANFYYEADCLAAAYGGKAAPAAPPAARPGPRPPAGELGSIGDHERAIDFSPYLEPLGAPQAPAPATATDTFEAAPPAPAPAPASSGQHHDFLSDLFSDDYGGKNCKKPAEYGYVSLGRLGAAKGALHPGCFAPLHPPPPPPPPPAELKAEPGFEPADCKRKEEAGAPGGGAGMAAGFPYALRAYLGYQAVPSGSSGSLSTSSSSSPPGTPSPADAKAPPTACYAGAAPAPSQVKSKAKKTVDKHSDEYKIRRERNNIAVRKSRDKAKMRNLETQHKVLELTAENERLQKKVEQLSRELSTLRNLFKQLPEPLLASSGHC
Chain of Transcription factor E2F1 (Homo sapiens) (Q01094 whole entry, looked up): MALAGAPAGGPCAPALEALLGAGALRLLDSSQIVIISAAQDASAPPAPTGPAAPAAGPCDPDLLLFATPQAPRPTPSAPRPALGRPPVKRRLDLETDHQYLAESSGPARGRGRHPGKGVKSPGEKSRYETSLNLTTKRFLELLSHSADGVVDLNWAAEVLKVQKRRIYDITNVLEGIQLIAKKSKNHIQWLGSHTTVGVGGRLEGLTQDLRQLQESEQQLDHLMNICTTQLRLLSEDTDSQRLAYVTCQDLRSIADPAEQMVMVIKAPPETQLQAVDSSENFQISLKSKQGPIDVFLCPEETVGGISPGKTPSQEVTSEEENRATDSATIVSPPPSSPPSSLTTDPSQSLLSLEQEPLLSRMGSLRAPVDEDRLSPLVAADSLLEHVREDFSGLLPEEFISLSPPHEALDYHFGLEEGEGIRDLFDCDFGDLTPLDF

CNC(=O)Oc1ccc2c(c1)[C@]1(C)CCN(C)[C@@H]1N2C
inactive: [1] | [2] | [3] | [4] | [5] | [6] | [7] | [8] | [9] | [10] | [11] | [12] | [13] | [14] | [15] | [16] | [17] | [18] | [19]

CN(C)c1ccc(O)c2c1C[C@H]1C[C@H]3[C@H](N(C)C)C(=O)C(C(N)=O)=C(O)[C@@]3(O)C(=O)C1=C2O
inactive: [1] | [2] | [3] | [4] | [5] | [6] | [7] | [8] | [9] | [10] | [11] | [12] | [13] | [14] | [15] | [16] | [17] | [18] | [19]

NNc1nc(-c2ccc(N)cc2)cs1
inactive: [1] | [2] | [3] | [4] | [5] | [6] | [7] | [8] | [9] | [10] | [11] | [12] | [13] | [14] | [15] | [16] | [17] | [18] | [19]

Cc1ccccc1C=O
active: [5] 53.5 µM
inactive: [1] | [2] | [3] | [4] | [6] | [7] | [8] | [9] | [10] | [11] | [12] | [13] | [14] | [15] | [16] | [17] | [18] | [19]

CC1COc2ccccc2N1C(=O)C(Cl)Cl (configuration not stated)
active: [6] 27.4 µM | [12] 41.1 µM | [17] 21 µM
inactive: [1] | [2] | [3] | [4] | [5] | [7] | [8] | [9] | [10] | [11] | [13] | [14] | [15] | [16] | [18] | [19]

CNCCCC12CCC(c3ccccc31)c1ccccc12
inactive: [1] | [2] | [5] | [6] | [7] | [8] | [9] | [10] | [11] | [13] | [14] | [16] | [17] | [18]
active: [3] 11.1 µM | [4] 11.1 µM | [12] 15.7 µM | [15] 11.1 µM | [19] 15.7 µM

O=P(c1ccccc1)(c1ccccc1)c1ccccc1
inactive: [1] | [2] | [3] | [5] | [6] | [7] | [8] | [9] | [10] | [11] | [12] | [13] | [14] | [15] | [16] | [17] | [18] | [19]
active: [4] 58.6 µM

O=Nc1ccc(Nc2ccccc2)cc1
inactive: [1] | [6] | [7] | [8] | [9] | [11] | [13] | [14] | [15] | [17] | [18]
active: [2] 8.78 µM | [3] 8.52 µM | [4] 25.3 µM | [5] 33.4 µM | [10] 9.04 µM | [12] 37.7 µM | [16] 47.9 µM | [19] 55 µM
